# From PubChem BioAssay (EPA / NIEHS)
# Where “and” joins values, the source holds several entries; their conditions need not be identical. Equal entries are not always repeated. Results filed as inconclusive are left out. Calls of active or inactive are those of the source. Rule for the calls, unless noted: active = hit-call score of the fitted dose curve at least 0.9, where 1 is the maximum; inactive = score below 0.9.
# Columns and labels:
# [1] = CCTE_Shafer_MEA_acute_LDH: CCTE's Lactate Dehydrogenase Assay for Cytotoxicity in the Neural Acute Assay, Shafer Lab (AID 2284086; active = hit-call score of the fitted dose curve at least 0.9, where 1 is the maximum;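 note: active means LDH release rises above DMSO vehicle level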)
# In short: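 Cytotoxicity readout: spectrophotometric LDH activity in supernatant of rat primary cortical neurons, post-plating day 13 or 15, sampled after 40 min compound exposure; signal gain relative to DMSO baseline.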
# [2] = CCTE_Shafer_MEA_dev_mutual_information_norm: CCTE's Neural Network Formation Assay for Mutual Information Normalization, Shafer Lab (AID 2284091);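 for AC50: mutual information between electrodes summarised as area under curve across four recording days; potency is for a decrease in mutual information relative to DMSO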
# In short: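 Exposure of primary rat cortical neurons began at plating and ran to DIV 12, with full media and treatment renewal after DIV 5 and 9 recordings. Mutual information AUC (DIV 5–12) was analysed for loss versus DMSO.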
# [3] = CCTE_Shafer_MEA_dev_correlation_coefficient_mean: CCTE's Neural Network Formation Assay for Mean Correlation Coefficient, Shafer Lab (AID 2284093);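 for AC50: well mean pairwise spike train correlation integrated as AUC over recording days 5 to 12; potency fitted for loss of correlation relative to DMSO vehicle wells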
# In short: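 Primary rat cortical neurons on PEI-coated 48-well MEA plates (16 electrodes/well) were exposed from plating day 0 through DIV12, with compound renewed at DIV5 and 9. Pairwise spike correlations were averaged per well; trapezoidal AUC across DIV5, 7, 9, 12.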
# [4] = TAMU_PeakParms_SingleDonor1434_Chronotropy: Texas A&M University (TAMU) 1.5-hr Human Induced Pluripotent Stem Cell (iPSC)-derived Cardiomyocytes Calcium (Ca+2) Flux Assay for Cardiotoxicity: Chronotropy (changes in peak frequency) (AID 2284217); details: actives raise or lower the signal
# In short: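 Beat rate, as mean Ca2+-flux peak frequency, was read from donor 1434 iPSC cardiomyocytes 90 min after exposure to 0.2–100 uM test chemical (0.5% DMSO). Wells that stopped beating were excluded; EC05 from bidirectional DMSO-referenced fitting.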
# [5] = CCTE_Shafer_MEA_dev_AB: CCTE's Alamar Blue Assay for Cytotoxicity in the Neural Network Formation Assay, Shafer Lab (AID 2284083; active = hit-call score of the fitted dose curve at least 0.9, where 1 is the maximum;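 note: resazurin reduction fluorescence as viability of cultured neurons; twelve days of exposure from plating with re-dosing on DIV 5 and 9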)
# In short: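 Resazurin fluorescence, relative to DMSO, gauges viability after twelve days of exposure that began at plating of rat cortical neurons (1.5 x 10^5 cells/well, 48-well MEA); treatment renewed with full medium exchange on DIV 5 and 9.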
# [6] = IUF_NPC1b_proliferation_BrdU_72hr: Leibniz Research Institute for Environmental Medicine (IUF) 72-hour Neural Progenitor Cell Bromodeoxyuridine (BrdU) Proliferation Assay (NPC1b) (AID 2284207)
# In short: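 Neural progenitor spheres of human fetal origin are treated for three days; BrdU added for the last 16 h is quantified by luminescence ELISA, with DMSO as baseline and EGF/FGF omission as positive control.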
# [7] = IUF_NPC1a_proliferation_area_72hr: Leibniz Research Institute for Environmental Medicine (IUF) 72-hour Neural Progenitor Cell Proliferation Area Assay (NPC1a) (AID 2284208)
# In short: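 Single 0.25–0.35 mm human fetal neural progenitor spheres in proliferation medium with EGF and FGF, exposed 72 h from plating without renewal at 37C, pH 7.2-7.6. Sphere area growth measured by automated phase-contrast imaging, relative to DMSO.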
# [8] = IUF_NPC1_viability_72hr: Viability Assessment at 72 hours in the Leibniz Research Institute for Environmental Medicine (IUF) Neural Progenitor Cell Proliferation Assay (NPC1) (AID 2284209)
# In short: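 Three-day continuous exposure of human neural progenitor spheres under EGF/FGF-driven proliferation; cell viability scored by alamar blue signal versus DMSO.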
# [9] = CCTE_Mundy_HCI_Cortical_Synap_Neur_Matur_NeuriteSpotCountPerNeuriteLength: CCTE's Synaptogenesis and Neurite Maturation Assay in rat cortical cells for Neurite Spot Count per Neurite Length, Mundy Lab (AID 2284210)
# In short: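 Neurite-associated synapse density (synaptophysin puncta per unit neurite length) is measured by fluorescence high-content imaging in rat cortical cultures treated from DIV 7 and fixed at DIV 12, with DMSO as negative control.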
# [10] = CCTE_Mundy_HCI_Cortical_Synap_Neur_Matur_BPCount: CCTE's Synaptogenesis and Neurite Maturation Assay in rat cortical cells for Branch Point Count, Mundy Lab (AID 2284211)
# In short: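 In this multiplexed morphology assay, cortical cells from rat receive chemicals at DIV 7 and are fixed at DIV 12, then immunostained and imaged; branch points are counted, with DMSO as baseline.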
# [11] = CCTE_Mundy_HCI_Cortical_NOG_NeuriteCount: CCTE's Neurite Outgrowth Assay in rat cortical cells for Neurite Count, Mundy Lab (AID 2284212);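 note: cells fixed about two days after chemical exposure began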
# In short: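 Rat cortical primary cells; compound added 2 h post-plating, 1/10 dilution of working solution. Anti-betaIII-tubulin/AF488 ICC; ArrayScan neurite count vs DMSO.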
# [12] = CCTE_Mundy_HCI_Cortical_NOG_NeuriteLength: CCTE's Neurite Outgrowth Assay in rat cortical cells for Neurite Length, Mundy Lab (AID 2284213);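 for AC50: neurites imaged about 48 to 50 h after chemical exposure began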
# In short: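 First, rat primary cortical cells were plated and, 2 h later, given test chemical as a 1/10 dilution. Finally, βIII-tubulin immunostaining enabled automated imaging of neurite length.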
# [13] = CCTE_Mundy_HCI_Cortical_Synap_Neur_Matur_NeuriteLength: CCTE's Synaptogenesis and Neurite Maturation Assay in rat cortical cells for Neurite Length, Mundy Lab (AID 2284214)
# In short: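 DMSO-normalised neurite length, from high-content imaging of anti-MAP2-stained rat cortical cells fixed at DIV 12. Glia were suppressed with AraC (DIV 5) before chemical exposure from DIV 7.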
# [14] = CCTE_Mundy_HCI_Cortical_Synap_Neur_Matur_NeuriteSpotCountPerNeuron: CCTE's Synaptogenesis and Neurite Maturation Assay in rat cortical cells for Neurite Spot Count per Neuron Count, Mundy Lab (AID 2284215)
# In short: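 Rat primary cortical cultures given AraC at DIV 5, dosed from DIV 7 to DIV 12 with media change. Fixed, stained for MAP2, synaptophysin and Hoechst; neurite-associated synaptophysin puncta per neuron quantified by high-content imaging versus DMSO.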
# [15] = CCTE_Mundy_HCI_Cortical_Synap_Neur_Matur_SynapseCount: CCTE's Synaptogenesis and Neurite Maturation Assay in rat cortical cells for Synapse Count, Mundy Lab (AID 2284218)
# In short: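 Endpoint: synapses/neuron by HCI (synaptophysin puncta on MAP2-labelled neurites, Hoechst nuclei). Rat primary cortical cells, AraC DIV 5, dosed DIV 7, fixed DIV 12; DMSO negative control.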
# [16] = UKN2_HCS_IMR90_neural_migration: University of Konstanz (UKN) Leist Lab Neural Crest Cell Migration Assay in human induced IMR90 Pluripotent Stem Cells (UKN2) (AID 2284204); details: actives raise or lower the signal
# In short: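 Using a 96-well stopper format with PLO/laminin/fibronectin coating, neural crest cells from iPSC migrate in cytokine-supplemented N2-S medium; after 24 h, chemicals are applied for a further 24 h, then cells are imaged after dye staining.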
# [17] = UKN4_HCS_LUHMES_neurite_outgrowth: University of Konstanz (UKN) Leist Lab Neurite Outgrowth Assay in human LUHMES cells (UKN4) (AID 2284206); details: actives raise or lower the signal
# In short: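 Neurite area in dopaminergic-model LUHMES neurons is measured by high-content imaging of calcein-AM after 24 h treatment starting shortly after day-2 replating; Hoechst staining tracks viability.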
# [18] = CCTE_Mundy_HCI_hN2_NOG_NeuriteCount: CCTE's Neurite Outgrowth Assay in human hN2 cells for Neurite Count, Mundy Lab (AID 2284219; active = hit-call score of the fitted dose curve at least 0.9, where 1 is the maximum)
# In short: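 In this morphology assay, hNP1-derived neurons received test chemical 2 h post-plating and were fixed two days later in warm paraformaldehyde/sucrose containing Hoechst 33342. Neurites, labelled by rabbit anti-βIII-tubulin (1:800) and Alexa Fluor-488 (1:500), were counted automatically.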
# [19] = CCTE_Mundy_HCI_hN2_NOG_NeuriteLength: CCTE's Neurite Outgrowth Assay in human hN2 cells for Neurite Length, Mundy Lab (AID 2284220; active = hit-call score of the fitted dose curve at least 0.9, where 1 is the maximum)
# In short: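 Using βIII-tubulin immunofluorescence and Hoechst nuclear counterstain, this component quantifies neurite length in hNP1-derived neurons.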
# [20] = CCTE_Mundy_HCI_hN2_NOG_NeuronCount: CCTE's Neurite Outgrowth Assay in human hN2 cells for Neuron Count, Mundy Lab (AID 2284221; active = hit-call score of the fitted dose curve at least 0.9, where 1 is the maximum)
# In short: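 Read-out is the number of betaIII-tubulin-positive neurons imaged by automated high-content analysis, with DMSO as negative control.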
structure (smiles),measurement,setting,value
O=C(Nc1ccc2c(O)c(N=Nc3ccc(N=Nc4ccc(S(=O)(=O)O)cc4)cc3)c(S(=O)(=O)O)cc2c1)c1ccccc1,outcome,[1],inactive
FC(F)(F)COCC(F)(F)F,outcome,[2],inactive
same,outcome,[3],inactive
CC(C)NCC(O)COc1ccc(CC(N)=O)cc1 (configuration not stated),outcome,[4],inactive
CCCCCCC(CO)CCCC (configuration not stated),outcome,[1],inactive
CN(C)CCOC(C)(c1ccccc1)c1ccccn1 (configuration not stated),outcome,[5],inactive
same,outcome,[2],inactive
same,outcome,[3],inactive
same,outcome,[6],inactive
same,outcome,[7],inactive
same,outcome,[8],inactive
same,outcome,[9],inactive
same,outcome,[10],inactive
same,outcome,[11],inactive
same,outcome,[12],inactive
same,outcome,[13],inactive
same,outcome,[14],inactive
same,outcome,[15],inactive
CN(C)C(=S)SC(=S)N(C)C,outcome,[1],inactive
COCCc1ccc(OCC(O)CNC(C)C)cc1 (configuration not stated),outcome,[5],inactive
same,outcome,[1],inactive
same,outcome,[2],inactive
same,outcome,[3],inactive
same,outcome,[6],inactive
same,outcome,[7],inactive
same,outcome,[8],inactive
same,outcome,[9],inactive
same,outcome,[10],inactive
same,outcome,[11],inactive
same,outcome,[12],inactive
same,outcome,[13],inactive
same,outcome,[14],inactive
same,outcome,[15],inactive
CS(=O)(=O)OCCCCOS(C)(=O)=O,outcome,[5],inactive
same,outcome,[2],inactive
same,outcome,[3],inactive
Oc1c(Cl)cc(Cl)c(Cl)c1Cc1c(O)c(Cl)cc(Cl)c1Cl,AC50,[5],8.76 µM (active) and 3.54 µM (active)
same,outcome,[1],inactive
same,AC50,[2],578 nM (active) and 302 nM (active)
same,AC50,[3],765 nM (active) and 832 nM (active)
same,AC50,[16],0.885 µM (active)
same,AC50,[17],7.47 µM (active)
same,AC50,[6],13.4 µM (active)
same,AC50,[7],17.6 µM (active)
same,outcome,[8],inactive
same,outcome,[9],inactive
same,AC50,[10],8.53 µM (active)
same,AC50,[11],31 µM (active)
same,AC50,[12],23.1 µM (active)
same,AC50,[13],13.4 µM (active)
same,AC50,[14],9.95 µM (active)
same,outcome,[4],inactive
same,AC50,[15],13.1 µM (active)
same,AC50,[18],1.42 µM (active)
same,AC50,[19],1.38 µM (active)
same,AC50,[20],1.4 µM (active)
C=CC(C)(O)CCC=C(C)C (configuration not stated),outcome,[1],inactive
COCCOCCOCCO,outcome,[5],inactive
same,outcome,[2],inactive
same,outcome,[3],inactive
same,outcome,[16],inactive
same,outcome,[6],inactive
same,outcome,[7],inactive
same,outcome,[8],inactive
same,outcome,[9],inactive
same,outcome,[10],inactive
same,outcome,[11],inactive
same,outcome,[12],inactive
same,outcome,[13],inactive
same,outcome,[14],inactive
same,outcome,[15],inactive
CC1(C)CCC[C@]2(C)[C@H]3CCO[C@]3(C)CC[C@@H]12,outcome,[1],inactive
